# Data reported in the supplement of paper PMC12282887.
# ± gives the standard deviation of the averaged measurements.
# Tested on: E. coli BW25113 marRABp lux reporter
# Experiment: promoter activity interaction Z-score (Lux/OD deviation from empty-vector control); higher = stronger promoter induction by the compound
# Protocol: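 E. coli BW25113 (wild type or ΔmarA/ΔsoxS/Δrob) carrying pTU175 luxCDABE promoter reporters was grown in LB in 384-well plates at 37°C with each of 94 compounds at 4 two-fold concentrations, in biological duplicates. Luminescence and OD600 were read every 30 min for 12 h and integrated as AUC over 8 h (0-8 h WT, 1-9 h mutants). Lux AUC was divided by OD AUC; the interaction score is the residual of a Huber robust fit of each promoter against the empty-vector control, then Z-transformed per promoter.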
compound,measurement,setting,value
CNC[C@H](O)c1ccc(O)c(O)c1 [Adrenalin],promoter activity interaction Z-score,"13.7 µg/ml, genetic background: wild type",0.121 ± 0.2
same,promoter activity interaction Z-score,"13.7 µg/ml, genetic background: ΔmarA",-0.289 ± 0.22
same,promoter activity interaction Z-score,"13.7 µg/ml, genetic background: Δrob",-0.0038 ± 0.073
same,promoter activity interaction Z-score,"13.7 µg/ml, genetic background: ΔsoxS",-0.111 ± 0.21
same,promoter activity interaction Z-score,"27.5 µg/ml, genetic background: wild type",0.38 ± 0.26
same,promoter activity interaction Z-score,"27.5 µg/ml, genetic background: ΔmarA",0.173 ± 0.6
same,promoter activity interaction Z-score,"27.5 µg/ml, genetic background: Δrob",0.209 ± 0.28
same,promoter activity interaction Z-score,"27.5 µg/ml, genetic background: ΔsoxS",0.0712 ± 0.22
same,promoter activity interaction Z-score,"54.9 µg/ml, genetic background: wild type",-0.365 ± 0.31
same,promoter activity interaction Z-score,"54.9 µg/ml, genetic background: ΔmarA",-0.424 ± 0.13
same,promoter activity interaction Z-score,"54.9 µg/ml, genetic background: Δrob",-0.339 ± 0.43
same,promoter activity interaction Z-score,"54.9 µg/ml, genetic background: ΔsoxS",-0.285 ± 0.12
same,promoter activity interaction Z-score,"109.8 µg/ml, genetic background: wild type",-0.142 ± 0.4
same,promoter activity interaction Z-score,"109.8 µg/ml, genetic background: ΔmarA",-0.43 ± 0.15
same,promoter activity interaction Z-score,"109.8 µg/ml, genetic background: Δrob",0.0375 ± 0.16
same,promoter activity interaction Z-score,"109.8 µg/ml, genetic background: ΔsoxS",0.218 ± 0.26
C[C@]12CCC(=O)C=C1CC[C@@H]1[C@@H]2[C@@H](O)C[C@@]2(C)[C@H]1CC[C@]2(O)C(=O)CO [Hydrocortisone],promoter activity interaction Z-score,"22.7 µg/ml, genetic background: wild type",-0.21 ± 0.0069
same,promoter activity interaction Z-score,"22.7 µg/ml, genetic background: ΔmarA",-0.342 ± 0.029
same,promoter activity interaction Z-score,"22.7 µg/ml, genetic background: Δrob",-0.0926 ± 0.12
same,promoter activity interaction Z-score,"22.7 µg/ml, genetic background: ΔsoxS",-0.27 ± 0.066
same,promoter activity interaction Z-score,"45.3 µg/ml, genetic background: wild type",-0.258 ± 0.11
same,promoter activity interaction Z-score,"45.3 µg/ml, genetic background: ΔmarA",-0.377 ± 0.024
same,promoter activity interaction Z-score,"45.3 µg/ml, genetic background: Δrob",-0.12 ± 0.044
same,promoter activity interaction Z-score,"45.3 µg/ml, genetic background: ΔsoxS",-0.15 ± 0.019
same,promoter activity interaction Z-score,"90.6 µg/ml, genetic background: wild type",-0.225 ± 0.18
same,promoter activity interaction Z-score,"90.6 µg/ml, genetic background: ΔmarA",-0.395 ± 0.011
same,promoter activity interaction Z-score,"90.6 µg/ml, genetic background: Δrob",-0.23 ± 0.18
same,promoter activity interaction Z-score,"90.6 µg/ml, genetic background: ΔsoxS",-0.551 ± 0.19
same,promoter activity interaction Z-score,"181.2 µg/ml, genetic background: wild type",-0.465 ± 0.21
same,promoter activity interaction Z-score,"181.2 µg/ml, genetic background: ΔmarA",-0.467 ± 0.023
same,promoter activity interaction Z-score,"181.2 µg/ml, genetic background: Δrob",-0.34 ± 0.16
same,promoter activity interaction Z-score,"181.2 µg/ml, genetic background: ΔsoxS",-0.371 ± 0.24
COc1cc(/C=C/C(=O)CC(=O)/C=C/c2ccc(O)c(OC)c2)ccc1O [Curcumin],promoter activity interaction Z-score,"23 µg/ml, genetic background: wild type",0.0587 ± 1
same,promoter activity interaction Z-score,"23 µg/ml, genetic background: ΔmarA",0.238 ± 0.1
same,promoter activity interaction Z-score,"23 µg/ml, genetic background: Δrob",0.099 ± 0.28
same,promoter activity interaction Z-score,"23 µg/ml, genetic background: ΔsoxS",0.112 ± 0.41
same,promoter activity interaction Z-score,"46 µg/ml, genetic background: wild type",-0.237 ± 0.12
same,promoter activity interaction Z-score,"46 µg/ml, genetic background: ΔmarA",0.377 ± 0.29
same,promoter activity interaction Z-score,"46 µg/ml, genetic background: Δrob",-0.00179 ± 0.26
same,promoter activity interaction Z-score,"46 µg/ml, genetic background: ΔsoxS",-0.0875 ± 0.19
same,promoter activity interaction Z-score,"92.1 µg/ml, genetic background: wild type",0.812 ± 0.01
same,promoter activity interaction Z-score,"92.1 µg/ml, genetic background: ΔmarA",1.05 ± 0.41
same,promoter activity interaction Z-score,"92.1 µg/ml, genetic background: Δrob",0.00921 ± 0.51
same,promoter activity interaction Z-score,"92.1 µg/ml, genetic background: ΔsoxS",-0.225 ± 0.28
same,promoter activity interaction Z-score,"184.2 µg/ml, genetic background: wild type",0.402 ± 1
same,promoter activity interaction Z-score,"184.2 µg/ml, genetic background: ΔmarA",-0.341 ± 0.046
same,promoter activity interaction Z-score,"184.2 µg/ml, genetic background: Δrob",0.198 ± 0.15
same,promoter activity interaction Z-score,"184.2 µg/ml, genetic background: ΔsoxS",-0.312 ± 0.3
